Test results reported in PubChem BioAssay (NCATS).
Where “and” joins values, the source holds several entries; their conditions need not be identical. Identical values can stand only once. Results filed as inconclusive are left out. A number with no mark means an inactive call. Calls of active or inactive are those of the source. Calls follow the shape of the dose curve; as a rule, active = well fitted cell-killing curve with a large enough effect; inconclusive = small, poorly fitted or top-dose-only effect, or effect the other way; inactive = flat fitted curve, though single readings scatter.

assay: qHTS assay for cell viability of HEK293 cells (AID 743288); conditions: ATP luminescence (CellTiter-Glo), 18 h; max response: hits give low values; also: nearly all actives have a fitted effect of over 50% in size
Excerpt: National Center for Advancing Translational Sciences [NCATS]
NIH Chemical Genomics Center [NCGC]
U.S. Environmental Protection Agency [EPA]
National Institutes of Environmental Health Sciences [NIEHS]
National Toxicology Program [NTP]
U.S. Food and Drug Administration [FDA]
The CellTiter-Glo Luminescent Cell Viability Assay (Promega, Madison, WI) is a homogeneous method to determine the number of viable cells in culture based on quantitation of the ATP present, which signals the presence of metabolically active cells. This cell viability assay was used to screen environmental chemicals in the Hek293 cell line.
Tox21 Assay Protocol Summary:
Cell viability after compound treatment was measured using a luciferase-coupled ATP quantitation assay (CellTiter-Glo viability assay, Promega, Madison, WI) in parental HEK293 cells. Total intracellular ATP content corresponds to the number of metabolically competent cells after compound treatment. The cells were dispensed at 2,000 cells/5 uL/well in 1,536-well white/solid bottom assay plates using a Flying Reagent Dispenser (Aurora Discovery, San Diego, CA). The cells were incubated a minimum of 5 h at 37 C, followed by the addition of 23 nL of compounds dissolved in DMSO, positive controls or DMSO only using a pintool work station (Kalypsys, San Diego, CA). The assay plates were incubated for 18 h at 37 C, followed by the addition of 5 uL/well of CellTiter-Glo reagent. After 30 min incubation at room temperature, the luminescence intensity of the plates was measured using a ViewLux plate reader (PerkinElmer, Shelton, CT).
% is scaled to controls: 0 for no effect and ±100 for the full control effect; potency is read from the fitted curve at half-maximal effect.

| SMILES | max response | Potency |
| --- | --- | --- |
| CCCSP(=O)(OCC)SCCC | -0.31% |  |
| C[C@H]1CCC[C@H](O)CCCCCc2cc(O)cc(O)c2C(=O)O1 | -4.88% |  |
| O=C1C[C@@H]2OCC=C3CN4CC[C@]56c7ccccc7N1[C@H]5[C@H]2[C@H]3C[C@H]46 | -21.9% |  |
| CCOP(=O)(OCC)O/C(=C/Cl)c1ccc(Cl)cc1Cl | -28.5% and -27.3% |  |
| COc1ccc2c(c1OC)C(=O)OC2C1c2cc3c(cc2CCN1C)OCO3 (stereo not given) | -5.26% |  |
| O=C/C=C/c1ccccc1 | -23.6% |  |
| CC(C)(C)c1cc(O)ccc1O | -11% and 8.59% and 5.79% |  |
| O=Cc1ccco1 | 6.18% |  |
| COCC(C)N(C(=O)CCl)c1c(C)csc1C (stereo not given) | -15.8% |  |
| N#CN | -11.1% |  |
| S=C=S | -4.58% |  |
| O=c1[nH]c(=O)n(Cl)c(=O)n1Cl | -3.48% |  |
| C[CH2][Hg][S]c1ccccc1C(=O)O |  | 50.1 µM (active) |
| O=C(NCNC(=O)NC1C(=O)NC(=O)N1CO)NC1C(=O)NC(=O)N1CO (stereo not given) | -3.93% |  |
| [O]=[Cd] | 3.33% |  |
| ClCC1CO1 (stereo not given) | 3.04% |  |
| [Cl-].[Cl-].[Hg+2] |  | 44.7 µM (active) |
| O=C(O)C(Cl)(Cl)Cl | 7.06% and 1.52% |  |
| CCCCCl | -0.598% |  |
| C#CCN1CC(=O)N(COC(=O)C2C(C=C(C)C)C2(C)C)C1=O (stereo not given) | -15.4% |  |

| SMILES | max response | Potency |
| --- | --- | --- |
| ClC(Cl)(Cl)Cl | -6.99% and 5.96% |  |
| O=C1CCO1 | 5.83% |  |
| O=CC=O | -6.19% |  |
| O=C1C2CC=CCC2C(=O)N1SC(Cl)(Cl)Cl (stereo not given) |  | 10 µM (active) |
| Oc1cc(Cl)c(Cl)cc1Cl | -2.85% and 0.876% |  |
| NNC(N)=O | -7.58% |  |
| C[C@H]1CC[C@@H]2[C@@H](C)[C@H]3[C@H](C[C@H]4[C@@H]5CC=C6CC(O[C@@H]7O[C@H](CO)[C@H](O)[C@H](O[C@@H]8O[C@H](CO)[C@@H](O)[C@H](O)[C@H]8O)[C@H]7O[C@H]7O[C@@H](C)[C@H](O)[C@@H](O)[C@H]7O)CC[C@]6(C)[C@H]5CC[C@]34C)N2C1 (stereo not given in full) |  | 12.6 µM (active) |
| CCOC(=O)c1ccccc1C(=O)OCC | -2.28% and 4.29% and 3.24% |  |
| COC1=CC(=O)O[C@@H](/C=C/c2ccccc2)C1 | -13.6% |  |
| O=C(O)c1cc[c]([Hg][Cl])cc1 | -11.9% |  |
| ClC=C(Cl)Cl | 5.41% and -9.88% |  |
| Clc1ccccc1Cl | 2.94% |  |
| C=CCN=C=S | -7.74% |  |
| C[C@]12CCC(=O)C[C@@H]1CC[C@@H]1[C@@H]2CC[C@]2(C)[C@@H](O)CC[C@@H]12 | -9.61% and -12.6% |  |
| ClC1C(Cl)C(Cl)C(Cl)C(Cl)C1Cl (stereo not given) | -11% [middle of 4 runs] |  |
| [O]=[Cr](=[O])([OH])[O][Cr](=[O])(=[O])[OH] |  | 39.8 µM (active) and 15.8 µM (active) |
| O=[N+]([O-])c1ccccc1 | -0.844% and 8.43% |  |
| CC(C)CCON=O | -5.29% |  |
| CCCCCCCCOC(=O)c1ccccc1C(=O)OCCCCCCCC | -2.74% and -18% |  |
| O=[N+]([O-])C(Br)(CO)CO |  | 50.1 µM (active) |
